According to PubChem BioAssay (NCATS):
Values without a mark were called inactive. Results filed as inconclusive are left out. A call without a number means that no potency is given here. A structure can be active in one record and inactive in another. Active and inactive are the calls of the source. Unless noted, calls follow the shape of the dose curve; as a rule, active = well fitted curve in the direction sought with a large enough effect; inconclusive = small, poorly fitted or top-dose-only effect, or another doubt; inactive = no such curve, though single readings can be large; an effect the other way counts as inactive or inconclusive.

Legend:
[1] = target: Cytochrome P450 3A4 (Homo sapiens) (UniProt P08684); assay: qHTS Assay for Activators of Cytochrome P450 3A4 (AID 885); also: nearly all actives have a fitted effect of over 65% in size
How it was run: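 20nM CYP3A4 + 25uM Luciferin-PPXE (=KM), 200mM KPO4; cpd 10 min RT; NADPH regen, 60 min RT; stop w/ detection buffer, 20 min; luminescence. Normalized to 57 uM ketoconazole.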

[2] = target: Guanine nucleotide-binding protein G(i) subunit alpha-1 (Homo sapiens) (UniProt P63096); assay: qHTS Assay for Inhibitors of RGS12 GoLoco Motif Activity (Green Fluorophore) (AID 879);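 also: negative values mean loss of peptide binding seen as reduced polarization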
How it was run: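 Fluorescence polarization assay: 50 nM Gαi1 with 10 nM FITC-labeled RGS12 GoLoco peptide in 10 mM Tris pH 7.5, 150 mM NaCl, 0.1 mM GDP, 0.05% NP40, 10 min at room temperature with compound.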

[3] = target: Cytochrome P450 2C19 (Homo sapiens) (UniProt P33261); assay: qHTS Assay for Inhibitors and Substrates of Cytochrome P450 2C19 (AID 899); also: nearly all actives have a fitted effect of over 60% in size
How it was run: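 Signal comes from luciferase acting on luciferin released by CYP2C19-mediated hydroxylation of Luciferin-H EGE, 10uM (KM). Assay mix: 5nM enzyme, 50mM KPO4; 60 min at 37C with NADPH regeneration. Data normalized against 57uM ketoconazole.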

[4] = Confirmation and Secondary Assay for Modulators of Hemoglobin Beta Chain Splicing at IVS2 654 locus (AID 910);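 also: HeLa cells stably carrying EGFP split by mutant beta-globin IVS2-654 intron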
How it was run: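 HeLa cells stably expressing EGFP interrupted by β-globin IVS2-654 intron, seeded overnight in Opti-MEM/2% FCS, then treated 2 days at 37 °C. Restored splicing read as total peak GFP intensity per well by laser scanning cytometry (488 nm excitation, 500–520 nm emission); 500 nM antisense PNA as control.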

[5] = qHTS Assay for Identification of Small Molecule Agonists for Thrombopoietin (TPO) Signaling Pathway (AID 917)
How it was run: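 IL-3-dependent murine pro-B Ba/F3 cells, stably transfected with human TPO receptor and GpIIb-promoter luciferase, are incubated 24 hrs at 37 C with test compound and 26 pM TPO; luciferase signal is read after 10 min at room temperature.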

[6] = target: Muscarinic acetylcholine receptor M1 (Rattus norvegicus) (UniProt P08482); assay: qHTS Assay for Antagonists of Acetylcholine Muscarinic M1 Receptor: Kinetic Measurement of Intracellular Calcium Response (AID 943); also: nearly all actives have a fitted effect of over 75% in size; also: potency is read from the fitted curve at half-maximal effect;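 as to activity change, negative = inhibition: Fluo-4 calcium signal as peak divided by basal fluorescence over 4 min; series mostly up to about 35 µM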
How it was run: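 Intracellular calcium flux, recorded with Fluo-4 in a kinetic plate reader, served as signal; the response to carbachol at EC80 (100 nM final) was taken as maximal over minimal fluorescence after a 10 min compound pre-incubation in rat M1-CHO cells.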

[7] = target: Muscarinic acetylcholine receptor M1 (Rattus norvegicus) (UniProt P08482); assay: qHTS Assay for Antagonists of Acetylcholine Muscarinic M1 Receptor: Measurement of IP-One Response (AID 944); also: nearly all actives have a fitted effect of over 75% in size; also: potency is read from the fitted curve at half-maximal effect
How it was run: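 Steps: plate transfected CHO-M1 cells overnight; add test compound, 10 min; add carbachol (200 nM, EC80) in stimulation buffer with LiCl; incubate 30 min; add labelled IP1 tracer and anti-IP1 antibody in lysis buffer; read HTRF after 10 min.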

[8] = target: Cytochrome P450 2C9 (Homo sapiens) (UniProt P11712); assay: qHTS Assay for Inhibitors and Substrates of Cytochrome P450 2C9 (AID 883); also: nearly all actives have a fitted effect of over 60% in size; also: potency is read from the fitted curve at half-maximal effect
How it was run: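 Signal: luciferase luminescence reporting luciferin produced by CYP2C9. Conditions: 10nM enzyme, Luciferin-H 100uM at KM, 25mM KPO4, 37C, 60 min NADPH-driven reaction. Reference: 57uM sulphaphenazole as 100% inhibition.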

[9] = target: Cytochrome P450 2D6 (Homo sapiens) (UniProt P10635); assay: qHTS Assay for Inhibitors and Substrates of Cytochrome P450 2D6 (AID 891); also: nearly all actives have a fitted effect of over 60% in size; also: potency is read from the fitted curve at half-maximal effect;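 as to activity change, negative = inhibition: luciferin methyl ether substrate demethylated by CYP2D6 with NADPH regeneration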
How it was run: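 Human CYP2D6 (5 nM) with 30 uM Luciferin-ME EGE (at Km) in 100 mM KPO4, compound preincubated 10 min, then NADPH regeneration system for 60 min at room temperature. Luciferin read by luminescence; normalized to 1.43 uM quinidine.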

[10] = Confirmation and Secondary Assay for Modulators of Hemoglobin Beta Chain Splicing at IVS2 705 locus (AID 930);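 also: HeLa cells stably expressing the EGFP-705 splicing reporter; series mostly up to about 46 µM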
How it was run: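 HeLa cells stably carrying EGFP interrupted by mutant beta-globin IVS2-705 intron (CMV-driven) were seeded at 500 cells/well, treated next day with compound for 2 days at 37C; corrected splicing restores EGFP, read as total peak GFP intensity per well.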

[11] = qHTS Assay for Identification of Small Molecule Antagonists for Thrombopoietin (TPO) Signaling Pathway (AID 918); settings: TPO-dependent cell signaling reporter, antagonist mode; also: potency is read from the fitted curve at half-maximal effect; nearly all actives have a fitted effect of over 60% in size
How it was run: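 First, Ba/F3 reporter cells expressing human TPO receptor were held overnight without IL-3. Next, compound and 26 pM TPO were added. After 24 hrs incubation at 37 C, luciferase luminescence under the Glycoprotein IIb promoter was recorded.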

[12] = qHTS Assay for Identification of Small Molecule Antagonists for NFkB Signaling Pathway (AID 895; active = well fitted inhibition curve with a large enough effect in the signal ratio, with a control signal flat, not every such curve was filed as active; the % refers to the signal ratio)
How it was run: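 ME-180 NFkB-bla cells (beta-lactamase under NFkB response element), plated overnight, treated with compound then 10 pM TNF alpha (about EC50) for 5 hrs at 37 C. LiveBLAzer FRET read at 460/530 nm emission, 405 nm excitation.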

[13] = qHTS Assay for Identification of Small Molecule Agonists for Hypoxia Response Element Signaling Pathway (AID 914; active = well fitted activation curve with a large enough effect in the signal ratio, with a control signal flat, not every such curve was filed as active; the % refers to the signal ratio); settings: ME-180 HRE-bla reporter, beta-lactamase ratio, CoCl2, 17 h; stronger effect = higher value
How it was run: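 ME-180 cells carrying an HRE-driven beta-lactamase reporter were treated with compounds in a titration series plus an EC50 level of CoCl2 for 17 h at 37 degrees Celsius; CCF4 readout as the 460nm/530nm ratio gave AC50 values.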

Sequence of Cytochrome P450 3A4 (Homo sapiens) (P08684 whole entry, looked up): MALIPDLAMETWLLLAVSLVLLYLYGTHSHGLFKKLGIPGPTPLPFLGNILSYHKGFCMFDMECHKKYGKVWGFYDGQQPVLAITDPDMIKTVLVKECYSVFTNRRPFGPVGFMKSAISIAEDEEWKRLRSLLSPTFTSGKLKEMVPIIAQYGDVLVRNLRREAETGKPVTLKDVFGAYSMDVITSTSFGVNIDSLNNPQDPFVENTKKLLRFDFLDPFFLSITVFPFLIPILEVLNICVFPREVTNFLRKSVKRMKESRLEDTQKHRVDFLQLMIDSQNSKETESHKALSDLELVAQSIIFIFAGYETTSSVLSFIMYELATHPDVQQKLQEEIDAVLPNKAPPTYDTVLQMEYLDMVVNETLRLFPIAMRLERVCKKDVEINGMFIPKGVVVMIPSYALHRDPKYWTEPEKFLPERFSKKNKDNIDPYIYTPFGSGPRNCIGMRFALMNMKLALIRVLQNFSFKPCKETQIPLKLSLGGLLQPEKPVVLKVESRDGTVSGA
Sequence of Guanine nucleotide-binding protein G(i) subunit alpha-1 (Homo sapiens) (P63096 whole entry, looked up): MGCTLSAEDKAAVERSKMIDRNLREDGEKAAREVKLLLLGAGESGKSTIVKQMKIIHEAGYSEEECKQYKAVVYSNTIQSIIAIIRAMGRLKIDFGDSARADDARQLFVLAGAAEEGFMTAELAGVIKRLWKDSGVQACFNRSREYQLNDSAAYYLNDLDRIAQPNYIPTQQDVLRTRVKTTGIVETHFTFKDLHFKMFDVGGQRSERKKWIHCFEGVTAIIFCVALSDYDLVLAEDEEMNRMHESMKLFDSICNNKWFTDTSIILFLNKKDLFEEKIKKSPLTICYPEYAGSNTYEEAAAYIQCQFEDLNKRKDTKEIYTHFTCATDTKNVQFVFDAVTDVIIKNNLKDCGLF
Sequence of Muscarinic acetylcholine receptor M1 (Rattus norvegicus) (P08482 whole entry, looked up): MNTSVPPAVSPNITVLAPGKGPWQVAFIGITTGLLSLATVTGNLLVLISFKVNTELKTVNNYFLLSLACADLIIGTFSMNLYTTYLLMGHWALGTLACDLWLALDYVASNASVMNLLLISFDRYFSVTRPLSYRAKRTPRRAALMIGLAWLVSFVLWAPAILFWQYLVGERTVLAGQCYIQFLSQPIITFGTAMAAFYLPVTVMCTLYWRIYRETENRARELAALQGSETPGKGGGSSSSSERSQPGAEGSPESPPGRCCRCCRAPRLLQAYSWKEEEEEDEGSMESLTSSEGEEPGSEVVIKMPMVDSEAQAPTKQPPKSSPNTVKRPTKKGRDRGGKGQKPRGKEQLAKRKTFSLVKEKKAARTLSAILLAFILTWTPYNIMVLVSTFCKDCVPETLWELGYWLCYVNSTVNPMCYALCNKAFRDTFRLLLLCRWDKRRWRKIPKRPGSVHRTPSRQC
Sequence of Cytochrome P450 2C19 (Homo sapiens) (P33261 whole entry, looked up): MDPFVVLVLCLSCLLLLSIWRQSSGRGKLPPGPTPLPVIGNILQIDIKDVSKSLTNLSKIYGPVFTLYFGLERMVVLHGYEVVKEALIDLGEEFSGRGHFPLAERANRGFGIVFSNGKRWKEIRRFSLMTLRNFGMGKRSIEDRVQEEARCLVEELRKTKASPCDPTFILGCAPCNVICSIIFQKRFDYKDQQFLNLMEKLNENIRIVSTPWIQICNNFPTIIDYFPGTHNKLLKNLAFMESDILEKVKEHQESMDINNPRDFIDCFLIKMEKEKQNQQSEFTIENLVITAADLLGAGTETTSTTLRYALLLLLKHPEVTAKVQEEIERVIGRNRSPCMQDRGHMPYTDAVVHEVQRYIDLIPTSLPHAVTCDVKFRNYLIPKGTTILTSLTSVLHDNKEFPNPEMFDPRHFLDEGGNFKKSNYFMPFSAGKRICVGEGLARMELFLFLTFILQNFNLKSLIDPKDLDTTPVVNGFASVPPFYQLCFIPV
Sequence of Cytochrome P450 2D6 (Homo sapiens) (P10635 whole entry, looked up): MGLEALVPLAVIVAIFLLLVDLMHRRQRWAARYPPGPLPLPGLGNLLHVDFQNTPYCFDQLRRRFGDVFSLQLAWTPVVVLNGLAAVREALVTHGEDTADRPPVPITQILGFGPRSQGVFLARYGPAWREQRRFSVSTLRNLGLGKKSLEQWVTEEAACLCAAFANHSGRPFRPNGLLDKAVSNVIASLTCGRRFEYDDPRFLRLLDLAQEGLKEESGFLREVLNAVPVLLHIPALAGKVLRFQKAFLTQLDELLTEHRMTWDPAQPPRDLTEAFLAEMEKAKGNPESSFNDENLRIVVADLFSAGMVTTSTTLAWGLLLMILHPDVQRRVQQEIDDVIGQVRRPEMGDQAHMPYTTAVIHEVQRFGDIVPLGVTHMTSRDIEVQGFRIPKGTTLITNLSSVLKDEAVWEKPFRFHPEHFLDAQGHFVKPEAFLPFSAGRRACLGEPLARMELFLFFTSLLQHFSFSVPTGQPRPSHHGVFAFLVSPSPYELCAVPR
Sequence of Cytochrome P450 2C9 (Homo sapiens) (P11712 whole entry, looked up): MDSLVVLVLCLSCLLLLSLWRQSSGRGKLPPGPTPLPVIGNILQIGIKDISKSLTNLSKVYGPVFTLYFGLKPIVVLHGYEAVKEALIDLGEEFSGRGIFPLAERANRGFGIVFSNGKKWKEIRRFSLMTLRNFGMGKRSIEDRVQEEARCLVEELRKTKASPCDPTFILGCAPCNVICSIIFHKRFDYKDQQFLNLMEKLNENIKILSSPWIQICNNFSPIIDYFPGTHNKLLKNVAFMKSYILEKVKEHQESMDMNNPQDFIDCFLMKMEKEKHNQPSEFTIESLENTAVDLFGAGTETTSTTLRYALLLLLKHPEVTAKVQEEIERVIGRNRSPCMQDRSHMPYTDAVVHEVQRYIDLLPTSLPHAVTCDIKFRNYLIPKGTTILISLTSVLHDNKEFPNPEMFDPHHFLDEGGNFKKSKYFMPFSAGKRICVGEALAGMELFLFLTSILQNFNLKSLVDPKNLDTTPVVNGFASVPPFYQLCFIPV

CCN(CC)CCCC(C)Nc1c2ccc(Cl)cc2nc2ccc(OC)cc12 (stereo not drawn)
outcome [1]: inactive

C=Cc1c(C)c2cc3[nH]c(cc4nc(cc5nc(cc1[nH]2)C(C)=C5CCC(=O)O)C(CCC(=O)O)=C4C)c(C)c3C=C
outcome [2]: inactive | Potency [3]: inactive | outcome [4]: inactive | outcome [5]: inactive | Potency [6]: inactive | Potency [7]: inactive

C[C@]12CC[C@@H]3c4ccc(O)cc4CC[C@H]3[C@@H]1CCC2=O
outcome [2]: inactive | outcome [5]: inactive

CC1=C(/C=C/C(C)=C/C=C/C(C)=C/C(=O)O)C(C)(C)CCC1
outcome [1]: inactive

Cc1cccc(Nc2cc(Cl)nc(SCC(=O)O)n2)c1C
activity change, negative = inhibition [8]: -10.9% [at 11.4 µM] | Potency [9]: 3.16 µM (active) | activity change, negative = inhibition [9]: 13.3% [at 11.4 µM] | activity, negative = inhibition [3]: 16.3% [at 11.4 µM] | outcome [4]: inactive | Potency [10]: inactive

COc1ccc(Cl)cc1C(=O)NCCc1ccc(S(=O)(=O)NC(=O)NC2CCCCC2)cc1
outcome [2]: inactive | outcome [4]: inactive | outcome [5]: inactive | Potency [7]: inactive

CC(C)NC[C@H](O)c1ccc(O)c(O)c1
outcome [2]: inactive | outcome [5]: inactive

Cc1cc(N)c2ccccc2[n+]1CCCCCCCCCC[n+]1c(C)cc(N)c2ccccc21
outcome [2]: inactive | outcome [1]: inactive | outcome [4]: inactive | Potency [6]: 1.78 µM (active) | Potency [7]: 2.24 µM (active)

CSc1ccc2c(c1)C(N1CCN(C)CC1)Cc1ccccc1S2 (stereo not drawn)
outcome [4]: inactive

c1ccc(CN(CC2=NCCN2)c2ccccc2)cc1
Potency [9]: 2.51 µM (active) | outcome [4]: inactive

NC1CCN(c2cccc(Cl)n2)CC1
outcome [2]: inactive | outcome [5]: inactive

O=c1cc(CO)occ1O
Potency [8]: inactive | Potency [3]: inactive

CCCCN1CCCC[C@H]1C(=O)Nc1c(C)cccc1C
outcome [1]: inactive | Potency [9]: 0.501 µM (active)

Cc1cc2c(cc1S(N)(=O)=O)S(=O)(=O)CCC2
Potency [8]: inactive

CN(C)CCCN1c2ccccc2Sc2ccc(Cl)cc21
outcome [2]: inactive | outcome [4]: inactive | Potency [11]: 12.6 µM (active)

CCCn1cnc2c1c(=O)n(CCCCC(C)=O)c(=O)n2C
outcome [2]: inactive | outcome [5]: inactive | Potency [6]: inactive | Potency [7]: inactive

OCCN1CCN(CCCN2c3ccccc3Sc3ccc(Cl)cc32)CC1
outcome [2]: inactive | outcome [4]: inactive | Potency [11]: 15.8 µM (active)

Cc1c(Cl)cccc1Nc1ccccc1C(=O)O
Potency [8]: 3.16 µM (active) | outcome [4]: inactive | Potency [10]: inactive

OCc1cc(C(O)CNCCCCCCOCCCCc2ccccc2)ccc1O (stereo not drawn)
outcome [2]: inactive | Potency [11]: 10 µM (active) | Potency [7]: inactive

CC(=O)OCC(=O)[C@@]1(O)CC[C@H]2[C@@H]3CCC4=CC(=O)CC[C@]4(C)[C@H]3C(=O)C[C@@]21C
outcome [2]: inactive | outcome [5]: inactive

N=c1c[n+](N2CCOCC2)[n-]o1
outcome [2]: inactive | Potency [12]: inactive | outcome [5]: inactive | Potency [7]: inactive

COc1ccc2c(c1)C(=O)N(CCc1ccc(S(=O)(=O)NC(=O)NC3CCCCC3)cc1)C(=O)C2(C)C
outcome [1]: inactive

CCC(=O)c1ccc(O)cc1
activation [13]: 5.29%

Cc1ncc([N+](=O)[O-])n1CC(O)CCl (stereo not drawn)
activation [13]: 4.13%

CC1=C(CC(=O)O)c2cc(F)ccc2/C1=C\c1ccc(S(C)=O)cc1 (stereo not drawn)
outcome [5]: inactive
